KCNQ2 enhance = enhances the rat KCNQ2 potassium channel; B-score at 10 µM; actives 0.54% (n = 310,000); AID 2239; O88943; CHO-K1 KCNQ2, FluxOR thallium flux fluorescence; hits give high values;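 active = fluorescence ratio B-score at least 3 SD of library B-scores, with initial fluorescence B-score within 3 of them, cut at about 5.3 in these data; same plate scores as AID 2156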;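 also: B-score of peak minus minimum over baseline fluorescence ratio after K+ and Tl+ stimulus; positive B-score means potentiation of KCNQ2 with more thallium influx and brighter signal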
KCNQ2 block = KCNQ2 (rat) channel inhibition; O88943; CHO-K1 KCNQ2, FluxOR thallium flux, 20 min; hits give low values; B-score at 10 µM; actives 1.1% (n = 310,000); AID 2156;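 active = fluorescence ratio B-score at most minus 3 library SDs, with starting brightness B-score within 2 library SDs, cut at about -5.5 in these data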
KCNQ2 inh conf = rat KCNQ2 channel inhibition, confirmatory screen | shares compounds with KCNQ2 block | KCNQ2-expressing cells, thallium flux; hits give low values | activity change, negative = inhibition, % at 10 µM | actives 57% (n = 1,000);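 also: 0% = vehicle wells and values are ratio percent relative to vehicle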
KCNQ1 spec = selectivity of KCNQ2 inhibitors against human KCNQ1. shares compounds with KCNQ2 block. actives 15% (n = 1,000). activity change, negative = inhibition, % at 10 µM. KCNQ1-expressing cells, FluxOR thallium flux fluorescence; hits give low values. AID 493026;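 active = activity change at least 3 SD of negative controls below their mean in both duplicate wells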;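 also: CHO cells stably transfected with KCNQ1 and depolarized by potassium stimulus; peak minus minimum fluorescence over baseline after thallium addition; 0% = vehicle negative control and -100% = blank without thallium stimulus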
CHO parental ctr = KCNQ2 inhibitor counter-screen hit in parental CHO cells; thallium flux counter-screen; hits give low values; actives 14% (n = 1,000); shares compounds with KCNQ2 block; activity change, % at 10 µM; AID 493029;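 also: 0% = vehicle negative controls with stimulus buffer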
KCNQ2 patch conf = confirmation of rat KCNQ2 potassium channel inhibitors | shares compounds with KCNQ2 block | actives 49% (n = 550) | KCNQ2-expressing cells, automated patch clamp current | calls only at 10 µM
An asterisk follows results filed as active; i = inactive; / = no result given; + = active, no number. Sampled rows, rich in hits. Any-hit rate of the full collection: about 1.6%. Unless noted, no rule for the calls is given here.

SMILES	KCNQ2 enhance	KCNQ2 block	KCNQ2 inh conf	KCNQ1 spec	CHO parental ctr	others
COCCNC(C(=O)Nc1cc(Cl)cc(Cl)c1)c1ccccc1 (configuration not stated)	-8.06	-8.06*	-29.5%*	i	i	KCNQ2 patch conf=+
O=C(N/N=C/c1ccc(O)cc1)c1ccc(COc2cc(Cl)ccc2Cl)o1	2.26	i	/	/	/
CC(C)Oc1ccc(CNC(=O)c2cc(S(=O)(=O)N3CCOCC3)cn2C)cc1	/	i	/	/	/
COC(=O)/C(=N/Nc1ccccc1C)Sc1nnc(C(O)c2ccccc2)n1-c1ccccc1 (configuration not stated)	/	i	/	/	/
Cc1cc(S(=O)(=O)NCc2cccnc2)ccc1-n1cnnn1	0.03	i	/	/	/
COc1cc(/C=N/O)ccc1OCc1ccc(Cl)cc1	/	i	/	/	/
O=C(O)[C@@H]1CCCC[C@@H]1C(=O)N1CCc2ccccc2C1CN1C(=O)c2ccccc2C1=O (some centres not stated)	/	i	/	/	/
CCN(CC)S(=O)(=O)c1ccc(Cl)c(OC)c1	1.63	i	/	/	/
O=C(Cc1sc(Nc2ccccc2)nc1-c1ccccc1)NCc1ccccc1	-7.13	-7.13*	i	i	i
CCN1CCN(c2oc(COc3ccc(-c4ccccc4)cc3)nc2C#N)CC1	/	i	/	/	/
Cc1ccc(NC(=O)CCCc2ccccc2)c([N+](=O)[O-])c1	0.92	i	/	/	/
CCOC(=O)CNc1c(-c2ccc(OC)cc2)nc2ccc(Cl)cn12	-8.94	-8.94*	-28.0%*	i	i	KCNQ2 patch conf=+
O=C(COC(=O)CCSc1ccc(Cl)cc1)NCc1ccco1	-8.05	-8.05*	i	i	i
CCn1c(=O)c(=O)[nH]c2cc(C(=O)NCc3ccc(F)cc3)ccc21	/	i	/	/	/
COC(=O)c1cn(NC(=O)C2CCC(C)CC2)c(=O)c2ccccc12 (configuration not stated)	/	i	/	/	/
Cc1ccc(CNC(=O)CN(c2ccc(Cl)cc2)S(C)(=O)=O)cc1	0.81	i	/	/	/
CCOc1ccccc1CNC(=O)CCC(=O)N1Cc2ccccc2Oc2ncccc21	/	i	/	/	/
O=C(Cc1ccccc1)NC1c2ccccc2-c2ccccc21	-6.75	-6.75*	i	i	i
O=[N+]([O-])c1cc2c(cc1/C=N/NS(=O)(=O)c1ccc(Br)cc1)OCO2	/	i	/	/	/
Cc1ccccc1OCc1nc2ccccc2c(=O)n1/N=C/c1ccco1	-8.94	-8.94*	-33.0%*	i	i	KCNQ2 patch conf=+
Cc1cc(C)cc(N(CC(=O)Nc2ccccc2-c2ccccc2)S(=O)(=O)c2ccccc2)c1	/	i	/	/	/
Clc1cccc(Cl)c1CO/N=C/c1c(-c2ccccc2)nc2n1CCS2	-8.46	-8.46*	i	i	i
CC1CN(C(=O)N2CCCCC2)CCN1C(=O)N1CCCCC1 (configuration not stated)	/	i	/	/	/
CCOc1ccccc1OCC(=O)NCc1ccco1	/	i	/	/	/
C/C(=N\Nc1ccc(C(=O)O)cc1)c1ccc(S(=O)(=O)NCc2ccco2)cc1	2.21	i	/	/	/
SMILES	KCNQ2 enhance	KCNQ2 block	KCNQ2 inh conf	KCNQ1 spec	CHO parental ctr	others
O=C(COc1ccc(Br)cc1)N1CCOCC1	/	i	/	/	/
COc1cccc(CC(=O)Nc2ccccc2C(=O)N2CCOCC2)c1	0.29	i	/	/	/
CCc1nnc(NC(=O)c2ccc3nc(CC)c(CC)nc3c2)s1	0.56	i	/	/	/
Cc1ccc(-c2cc(C(=O)OCn3nnc4ccccc4c3=O)c3ccccc3n2)cc1	/	i	/	/	/
CCOc1ccc2[nH]c(=O)c(C(c3nnnn3C3CCCCC3)N3CCN(CC)CC3)cc2c1 (configuration not stated)	0.77	i	/	/	/
CC1CCC(C(C)C)C(OC(=O)Cn2c(-c3ccc(Cl)cc3)[n+](C)c3ccccc32)C1 (configuration not stated)	-6.7	-6.7*	-45.5%*	-46.0%*	-48.0%*	KCNQ2 patch conf=+
COc1ccc(C2SCC(=O)N2CC23CC4CC(CC(C4)C2)C3)cc1 (configuration not stated)	-6.88	-6.88*	-33.0%*	i	i	KCNQ2 patch conf=i
CC1CCN(C(=O)/C(=C/c2ccccc2Cl)c2ccccc2)CC1	-7.51	-7.51*	-32.5%*	i	i	KCNQ2 patch conf=i
COc1ccc2cc(C(c3nnnn3CCc3ccccc3)N3CCCC(C)C3)c(=O)[nH]c2c1 (configuration not stated)	-8.58	-8.58*	-35.0%*	i	i	KCNQ2 patch conf=+
Cc1ccccc1C1c2[nH]c3ccccc3c2C[C@H]2C(=O)N(c3ccccc3C(=O)NCCCN3CCOCC3)C(=O)N12 (some centres not stated)	/	i	/	/	/
C=CCn1c(SCC(=O)c2cc(C)n(C(C)COC)c2C)nc2sc(C)c(C)c2c1=O (configuration not stated)	-10.8	-10.8*	i	i	i
CCCC[C@@H]1C[C@H]1[C@@H](NC(=O)c1cccs1)c1ccc(C(F)(F)F)cc1	-8.69	-8.69*	-18.0%*	i	i	KCNQ2 patch conf=i
O=C(CC12CC3CC(CC(C3)C1)C2)Nc1ccccc1N1CCOCC1	-6.85	-6.85*	-30.0%*	-34.5%*	-20.5%*	KCNQ2 patch conf=i
Cc1cc(C)cc(C(=O)NCCCN2CCOCC2)c1	0.5	i	/	/	/
NC(=O)c1ccc(Cc2ncc(C(F)(F)F)cc2Cl)s1	/	i	/	/	/
COc1ccc(CCN2CC(C(=O)NCc3nc(C)c(C)s3)CCC2=O)cc1 (configuration not stated)	0.85	i	/	/	/
Cc1cc2nc(-c3cccnc3SCC(=O)NC(C)C)[nH]c2cc1C	2.01	i	/	/	/
Cc1ccc(C(c2ccc(C)o2)c2cccc([N+](=O)[O-])c2O)o1	/	i	/	/	/
COc1ccc(NC(=O)Cc2ccccc2)cn1	/	i	/	/	/
O=C(CN1C(=O)COc2ccccc21)N(Cc1cccnc1)Cc1ccccc1F	/	i	/	/	/
CCc1ccc(N2CC(C(=O)Nc3ccc(S(=O)(=O)N4CCOCC4)cc3)CC2=O)cc1 (configuration not stated)	/	i	/	/	/
O=C(Cc1ccccc1)NCC(=O)OCC(=O)c1ccc(OC(=O)c2ccccc2)cc1	/	i	/	/	/
C=CCN(c1cccc(C(F)(F)F)c1)S(=O)(=O)c1cccc(C(=O)OCC(=O)NC)c1	1.59	i	/	/	/
CCCN(CCC)C(=O)c1cc(-c2ccc3c(c2)OCO3)nc2ccccc12	-8.48	-8.48*	-26.5%*	i	i	KCNQ2 patch conf=+
O=C(/C=C/c1ccco1)NC(=S)Nc1ccccc1N1CCOCC1	-7.25	-7.25*	i	i	i
COc1ccc(-c2cc(C(=O)N3CCCCCC3)c3cc(C)ccc3n2)cc1	-8.46	-8.46*	-29.5%*	i	i	KCNQ2 patch conf=+
Cc1ccccc1OCC(=O)Nc1ccccc1-c1ccccc1	-6.62	-6.62*	i	i	i
